Source: ChEMBL document CHEMBL2218924, “A broad activity screen in support of a chemogenomic map for kinase signalling research and drug discovery” (Biochem J, 2013)

Assays:
[1] = biological target: Glycogen synthase kinase-3 alpha (Homo sapiens) (UniProt P49840); conditions: at 1 µM
[2] = biological target: Glycogen synthase kinase-3 alpha (Homo sapiens) (UniProt P49840); conditions: at 10 µM
[3] = biological target: Glycogen synthase kinase-3 beta (Homo sapiens) (UniProt P49841); conditions: at 10 µM
Sequence of Glycogen synthase kinase-3 beta (Homo sapiens) (P49841 whole entry, looked up): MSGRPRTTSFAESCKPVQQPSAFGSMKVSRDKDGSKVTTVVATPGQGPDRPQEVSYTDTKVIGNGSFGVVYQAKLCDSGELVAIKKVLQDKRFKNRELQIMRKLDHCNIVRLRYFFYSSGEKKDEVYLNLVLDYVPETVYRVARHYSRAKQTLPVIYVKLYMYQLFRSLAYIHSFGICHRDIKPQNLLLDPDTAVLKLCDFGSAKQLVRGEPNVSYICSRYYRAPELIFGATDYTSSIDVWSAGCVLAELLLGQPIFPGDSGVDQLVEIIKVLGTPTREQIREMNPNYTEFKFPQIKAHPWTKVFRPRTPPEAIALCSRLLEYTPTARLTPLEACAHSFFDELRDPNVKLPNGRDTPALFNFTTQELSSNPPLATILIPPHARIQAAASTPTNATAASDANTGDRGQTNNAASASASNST

[4] = biological target: Tyrosine-protein kinase HCK (Homo sapiens) (UniProt P08631); conditions: at 10 µM
Sequence of Tyrosine-protein kinase HCK (Homo sapiens) (P08631 2-526 limits assumed): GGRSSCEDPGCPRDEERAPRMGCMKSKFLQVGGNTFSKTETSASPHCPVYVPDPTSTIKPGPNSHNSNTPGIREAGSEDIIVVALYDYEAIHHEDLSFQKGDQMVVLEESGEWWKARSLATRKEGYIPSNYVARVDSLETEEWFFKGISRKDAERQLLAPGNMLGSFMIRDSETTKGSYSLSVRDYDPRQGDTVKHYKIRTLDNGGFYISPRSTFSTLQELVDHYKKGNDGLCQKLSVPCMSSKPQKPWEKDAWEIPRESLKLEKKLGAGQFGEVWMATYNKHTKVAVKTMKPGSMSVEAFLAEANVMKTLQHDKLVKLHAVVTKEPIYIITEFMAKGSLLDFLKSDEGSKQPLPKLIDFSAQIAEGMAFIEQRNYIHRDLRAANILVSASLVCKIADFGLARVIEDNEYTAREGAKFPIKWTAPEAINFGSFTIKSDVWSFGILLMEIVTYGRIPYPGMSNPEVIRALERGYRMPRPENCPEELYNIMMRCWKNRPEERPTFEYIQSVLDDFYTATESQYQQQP

[5] = biological target: Insulin-like growth factor 1 receptor (Homo sapiens) (UniProt P08069); conditions: at 1 µM
[6] = biological target: Insulin-like growth factor 1 receptor (Homo sapiens) (UniProt P08069); conditions: at 10 µM
[7] = biological target: Glycogen synthase kinase-3 beta (Homo sapiens) (UniProt P49841); conditions: at 1 µM
[8] = biological target: Homeodomain-interacting protein kinase 1 (Homo sapiens) (UniProt Q86Z02); conditions: at 10 µM
Sequence of Homeodomain-interacting protein kinase 1 (Homo sapiens) (Q86Z02 whole entry, looked up): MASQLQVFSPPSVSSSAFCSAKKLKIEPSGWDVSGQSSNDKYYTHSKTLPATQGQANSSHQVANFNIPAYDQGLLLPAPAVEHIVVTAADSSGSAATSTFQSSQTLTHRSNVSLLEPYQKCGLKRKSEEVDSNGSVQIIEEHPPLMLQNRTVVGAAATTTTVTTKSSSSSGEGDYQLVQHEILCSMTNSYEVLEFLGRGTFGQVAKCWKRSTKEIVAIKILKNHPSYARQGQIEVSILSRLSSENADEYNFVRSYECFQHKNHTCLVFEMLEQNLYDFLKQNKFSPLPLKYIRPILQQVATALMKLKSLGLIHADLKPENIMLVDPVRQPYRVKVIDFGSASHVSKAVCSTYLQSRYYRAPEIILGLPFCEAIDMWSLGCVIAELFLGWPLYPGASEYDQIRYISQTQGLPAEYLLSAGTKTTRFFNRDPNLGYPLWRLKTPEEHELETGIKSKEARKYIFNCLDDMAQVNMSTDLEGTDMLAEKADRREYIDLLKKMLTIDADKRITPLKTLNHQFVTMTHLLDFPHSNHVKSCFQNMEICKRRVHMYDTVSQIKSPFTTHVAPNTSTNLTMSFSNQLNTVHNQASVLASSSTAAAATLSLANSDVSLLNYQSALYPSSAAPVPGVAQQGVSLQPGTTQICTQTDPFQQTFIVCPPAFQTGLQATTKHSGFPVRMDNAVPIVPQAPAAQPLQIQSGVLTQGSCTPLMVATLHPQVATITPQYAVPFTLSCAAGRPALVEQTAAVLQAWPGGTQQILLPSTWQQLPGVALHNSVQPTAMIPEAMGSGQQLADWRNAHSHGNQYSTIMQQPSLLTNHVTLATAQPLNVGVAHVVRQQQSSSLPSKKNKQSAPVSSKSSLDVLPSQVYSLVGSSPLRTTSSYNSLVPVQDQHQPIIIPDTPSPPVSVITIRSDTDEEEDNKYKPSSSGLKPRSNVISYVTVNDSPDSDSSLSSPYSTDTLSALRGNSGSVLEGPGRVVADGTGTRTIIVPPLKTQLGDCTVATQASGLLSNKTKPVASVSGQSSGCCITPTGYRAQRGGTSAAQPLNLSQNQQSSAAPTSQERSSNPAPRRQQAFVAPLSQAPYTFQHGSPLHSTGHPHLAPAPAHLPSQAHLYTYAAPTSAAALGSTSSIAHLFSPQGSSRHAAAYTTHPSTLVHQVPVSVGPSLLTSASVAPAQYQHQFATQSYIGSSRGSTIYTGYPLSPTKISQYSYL

[9] = biological target: Homeodomain-interacting protein kinase 2 (Homo sapiens) (UniProt Q9H2X6); conditions: at 1 µM
Sequence of Homeodomain-interacting protein kinase 2 (Homo sapiens) (Q9H2X6 whole entry, looked up): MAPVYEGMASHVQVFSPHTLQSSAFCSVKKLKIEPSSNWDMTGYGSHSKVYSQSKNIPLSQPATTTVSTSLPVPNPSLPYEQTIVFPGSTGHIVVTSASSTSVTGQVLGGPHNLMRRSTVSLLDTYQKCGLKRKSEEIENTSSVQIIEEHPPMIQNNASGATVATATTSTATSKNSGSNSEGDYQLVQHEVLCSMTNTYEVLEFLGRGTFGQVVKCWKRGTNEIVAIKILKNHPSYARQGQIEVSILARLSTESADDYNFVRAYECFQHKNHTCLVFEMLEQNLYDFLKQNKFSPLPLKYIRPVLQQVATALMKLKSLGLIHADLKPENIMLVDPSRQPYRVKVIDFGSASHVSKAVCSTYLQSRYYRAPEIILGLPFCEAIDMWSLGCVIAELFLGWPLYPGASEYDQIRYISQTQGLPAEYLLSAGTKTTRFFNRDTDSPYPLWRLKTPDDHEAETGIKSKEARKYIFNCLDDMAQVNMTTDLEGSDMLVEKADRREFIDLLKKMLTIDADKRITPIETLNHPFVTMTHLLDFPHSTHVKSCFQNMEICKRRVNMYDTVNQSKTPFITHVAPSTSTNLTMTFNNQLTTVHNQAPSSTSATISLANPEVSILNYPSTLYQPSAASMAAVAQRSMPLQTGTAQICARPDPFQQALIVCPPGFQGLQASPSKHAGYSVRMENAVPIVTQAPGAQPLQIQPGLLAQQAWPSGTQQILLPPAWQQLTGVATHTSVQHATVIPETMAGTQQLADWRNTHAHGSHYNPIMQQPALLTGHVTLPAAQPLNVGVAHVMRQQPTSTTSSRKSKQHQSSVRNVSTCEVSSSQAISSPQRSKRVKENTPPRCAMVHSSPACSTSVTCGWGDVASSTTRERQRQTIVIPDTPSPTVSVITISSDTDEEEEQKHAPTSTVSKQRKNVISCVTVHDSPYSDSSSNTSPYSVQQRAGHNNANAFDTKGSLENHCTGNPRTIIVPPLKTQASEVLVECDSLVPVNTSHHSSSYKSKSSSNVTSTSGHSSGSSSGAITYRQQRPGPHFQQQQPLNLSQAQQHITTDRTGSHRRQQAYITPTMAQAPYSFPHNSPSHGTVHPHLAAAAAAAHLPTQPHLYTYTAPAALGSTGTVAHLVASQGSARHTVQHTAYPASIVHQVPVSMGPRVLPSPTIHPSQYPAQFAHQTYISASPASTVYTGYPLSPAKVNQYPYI

[10] = biological target: Homeodomain-interacting protein kinase 2 (Homo sapiens) (UniProt Q9H2X6); conditions: at 10 µM
[11] = biological target: T1, Serine/threonine-protein kinase haspin (Homo sapiens) (UniProt Q8TF76); conditions: at 1 µM
T1 sequence (whole entry): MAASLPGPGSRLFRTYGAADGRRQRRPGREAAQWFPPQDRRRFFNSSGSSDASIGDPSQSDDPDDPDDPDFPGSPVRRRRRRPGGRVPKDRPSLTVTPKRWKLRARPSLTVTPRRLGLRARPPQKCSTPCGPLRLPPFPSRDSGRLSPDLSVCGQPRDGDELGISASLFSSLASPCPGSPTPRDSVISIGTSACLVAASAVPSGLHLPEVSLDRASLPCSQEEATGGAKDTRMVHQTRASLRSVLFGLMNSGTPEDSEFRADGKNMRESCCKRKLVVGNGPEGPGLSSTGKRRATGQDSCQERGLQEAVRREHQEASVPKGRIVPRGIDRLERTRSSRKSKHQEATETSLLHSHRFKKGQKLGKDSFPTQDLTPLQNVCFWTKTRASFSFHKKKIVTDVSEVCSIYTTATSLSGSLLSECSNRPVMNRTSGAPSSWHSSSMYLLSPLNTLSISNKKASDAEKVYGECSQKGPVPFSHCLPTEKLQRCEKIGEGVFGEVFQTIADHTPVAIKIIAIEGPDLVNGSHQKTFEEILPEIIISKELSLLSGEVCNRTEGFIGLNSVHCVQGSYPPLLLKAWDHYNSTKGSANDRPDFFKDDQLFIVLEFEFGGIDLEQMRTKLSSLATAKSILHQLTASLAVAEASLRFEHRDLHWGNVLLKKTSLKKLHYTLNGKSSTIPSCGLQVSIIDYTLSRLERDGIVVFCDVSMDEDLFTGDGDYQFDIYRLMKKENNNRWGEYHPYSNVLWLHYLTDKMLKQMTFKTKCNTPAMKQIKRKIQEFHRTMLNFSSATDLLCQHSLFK

[12] = biological target: T1, Serine/threonine-protein kinase haspin (Homo sapiens); conditions: at 10 µM
[13] = biological target: T2, Protein kinase C zeta type (Homo sapiens) (UniProt Q05513); conditions: at 10 µM
T2 sequence (whole entry): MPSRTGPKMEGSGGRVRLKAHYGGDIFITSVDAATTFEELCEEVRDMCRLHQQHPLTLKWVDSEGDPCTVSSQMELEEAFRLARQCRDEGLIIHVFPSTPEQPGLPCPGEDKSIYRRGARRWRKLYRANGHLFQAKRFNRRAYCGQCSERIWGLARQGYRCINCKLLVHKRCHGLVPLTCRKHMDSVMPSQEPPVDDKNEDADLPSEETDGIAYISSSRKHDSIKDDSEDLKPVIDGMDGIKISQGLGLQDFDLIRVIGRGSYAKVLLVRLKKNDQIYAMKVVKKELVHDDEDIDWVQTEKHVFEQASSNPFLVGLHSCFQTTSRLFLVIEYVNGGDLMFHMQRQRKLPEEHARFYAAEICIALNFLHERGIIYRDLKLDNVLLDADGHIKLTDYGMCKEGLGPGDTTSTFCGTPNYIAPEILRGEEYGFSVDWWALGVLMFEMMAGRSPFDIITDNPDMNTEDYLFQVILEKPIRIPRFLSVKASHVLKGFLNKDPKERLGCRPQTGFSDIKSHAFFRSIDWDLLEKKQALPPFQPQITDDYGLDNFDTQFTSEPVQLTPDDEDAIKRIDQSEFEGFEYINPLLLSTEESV

[14] = biological target: Homeodomain-interacting protein kinase 3 (Homo sapiens) (UniProt Q9H422); conditions: at 1 µM
Sequence of Homeodomain-interacting protein kinase 3 (Homo sapiens) (Q9H422 whole entry, looked up): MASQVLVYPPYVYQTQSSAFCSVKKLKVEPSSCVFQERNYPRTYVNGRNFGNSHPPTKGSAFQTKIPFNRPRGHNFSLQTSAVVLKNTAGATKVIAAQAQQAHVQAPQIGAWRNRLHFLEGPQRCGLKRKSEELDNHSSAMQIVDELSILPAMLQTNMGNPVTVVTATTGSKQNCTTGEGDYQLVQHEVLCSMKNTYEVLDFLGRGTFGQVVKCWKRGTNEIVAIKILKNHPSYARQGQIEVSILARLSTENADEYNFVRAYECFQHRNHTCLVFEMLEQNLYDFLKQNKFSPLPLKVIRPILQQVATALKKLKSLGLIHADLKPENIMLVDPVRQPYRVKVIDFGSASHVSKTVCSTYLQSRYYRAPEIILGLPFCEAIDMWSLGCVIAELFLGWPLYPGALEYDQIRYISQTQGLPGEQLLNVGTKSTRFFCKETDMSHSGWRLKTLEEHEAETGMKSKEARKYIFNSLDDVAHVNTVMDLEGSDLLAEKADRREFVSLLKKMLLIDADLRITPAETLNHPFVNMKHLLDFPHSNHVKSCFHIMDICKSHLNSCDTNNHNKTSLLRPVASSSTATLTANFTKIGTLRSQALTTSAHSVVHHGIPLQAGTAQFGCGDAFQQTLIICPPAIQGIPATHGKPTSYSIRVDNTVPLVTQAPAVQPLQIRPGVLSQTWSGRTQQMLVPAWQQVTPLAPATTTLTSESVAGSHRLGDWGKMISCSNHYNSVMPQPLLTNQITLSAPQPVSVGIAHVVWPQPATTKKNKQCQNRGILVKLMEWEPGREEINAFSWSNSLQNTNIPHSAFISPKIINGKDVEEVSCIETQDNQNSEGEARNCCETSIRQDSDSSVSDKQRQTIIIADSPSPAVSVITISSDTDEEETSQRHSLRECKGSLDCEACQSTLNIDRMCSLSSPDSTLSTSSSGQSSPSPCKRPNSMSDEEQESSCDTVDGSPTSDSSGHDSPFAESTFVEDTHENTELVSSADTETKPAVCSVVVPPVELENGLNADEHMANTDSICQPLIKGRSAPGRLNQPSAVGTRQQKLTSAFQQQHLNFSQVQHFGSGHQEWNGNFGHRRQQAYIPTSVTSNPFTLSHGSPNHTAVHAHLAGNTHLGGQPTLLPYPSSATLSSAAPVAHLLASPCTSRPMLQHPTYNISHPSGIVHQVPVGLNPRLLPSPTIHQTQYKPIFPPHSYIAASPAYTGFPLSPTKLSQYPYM

[15] = biological target: Homeodomain-interacting protein kinase 3 (Homo sapiens) (UniProt Q9H422); conditions: at 10 µM
[16] = biological target: Tyrosine-protein kinase HCK (Homo sapiens) (UniProt P08631); conditions: at 1 µM
[17] = biological target: T3, Rhodopsin kinase GRK7 (Homo sapiens) (UniProt Q8WTQ7); conditions: at 10 µM
T3 sequence (whole entry): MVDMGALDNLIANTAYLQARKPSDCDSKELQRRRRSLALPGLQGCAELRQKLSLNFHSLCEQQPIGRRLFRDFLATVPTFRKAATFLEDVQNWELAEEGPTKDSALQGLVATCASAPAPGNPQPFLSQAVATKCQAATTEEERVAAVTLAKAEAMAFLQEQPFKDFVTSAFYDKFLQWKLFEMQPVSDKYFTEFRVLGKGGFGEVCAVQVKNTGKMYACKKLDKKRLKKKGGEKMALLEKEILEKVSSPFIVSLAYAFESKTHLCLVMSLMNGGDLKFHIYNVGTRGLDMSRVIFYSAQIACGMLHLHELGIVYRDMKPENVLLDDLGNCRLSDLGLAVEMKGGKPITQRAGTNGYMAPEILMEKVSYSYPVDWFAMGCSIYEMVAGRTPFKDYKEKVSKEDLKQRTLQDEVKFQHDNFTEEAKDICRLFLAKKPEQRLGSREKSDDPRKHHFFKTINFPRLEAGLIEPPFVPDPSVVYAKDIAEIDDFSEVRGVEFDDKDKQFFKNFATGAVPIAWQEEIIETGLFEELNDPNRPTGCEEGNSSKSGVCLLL

[18] = biological target: Homeodomain-interacting protein kinase 1 (Homo sapiens) (UniProt Q86Z02); conditions: at 1 µM
[19] = biological target: Tyrosine-protein kinase HCK (Homo sapiens) (UniProt P08631); conditions: at 1 µM; remark: listed apart in the source
[20] = biological target: Tyrosine-protein kinase HCK (Homo sapiens) (UniProt P08631); conditions: at 10 µM; remark: listed apart in the source

Sequence of Glycogen synthase kinase-3 alpha (Homo sapiens) (P49840 2-483 limits assumed): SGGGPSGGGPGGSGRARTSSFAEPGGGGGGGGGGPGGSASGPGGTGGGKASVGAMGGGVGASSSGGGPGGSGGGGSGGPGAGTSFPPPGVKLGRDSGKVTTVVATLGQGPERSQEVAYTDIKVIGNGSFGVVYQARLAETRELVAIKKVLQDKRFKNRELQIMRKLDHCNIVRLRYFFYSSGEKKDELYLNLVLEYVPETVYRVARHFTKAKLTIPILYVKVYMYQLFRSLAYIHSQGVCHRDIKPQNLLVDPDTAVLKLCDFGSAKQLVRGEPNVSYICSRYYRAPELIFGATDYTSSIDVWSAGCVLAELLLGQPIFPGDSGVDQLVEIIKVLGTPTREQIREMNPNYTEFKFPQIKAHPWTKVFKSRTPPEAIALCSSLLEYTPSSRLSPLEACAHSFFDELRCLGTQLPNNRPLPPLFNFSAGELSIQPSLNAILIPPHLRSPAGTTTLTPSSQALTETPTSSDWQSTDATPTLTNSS

SMILES: COc1ccc(COc2ccc(Cc3cnc(N)nc3N)cc2OC)cc1
- residual activity [1]: 120%
- residual activity [2]: 119%
- residual activity [3]: 80%
- residual activity [4]: 65%
- residual activity [5]: 128%
- residual activity [6]: 133%

SMILES: O=C1Cc2c([nH]c3ccc(Br)cc23)-c2ccccc2N1
- residual activity [7]: 8%
- residual activity [3]: 7%
- residual activity [8]: 90%
- residual activity [9]: 98%
- residual activity [10]: 64%
- residual activity [11]: 60%
- residual activity [12]: 44%
- residual activity [4]: 28%
- residual activity [6]: 141%
- residual activity [13]: 92%

SMILES: CC(C)N(CCC(=O)c1ccc2ccccc2c1)Cc1ccccc1
- residual activity [2]: 135%
- residual activity [14]: 86%
- residual activity [15]: 100%
- residual activity [11]: 81%
- residual activity [12]: 66%
- residual activity [16]: 79%
- residual activity [4]: 64%

SMILES: O=c1cc(N2CCOCC2)oc2c(-c3ccccc3)cccc12
- residual activity [17]: 81%
- residual activity [12]: 54%
- residual activity [16]: 66%
- residual activity [4]: 58%
- residual activity [5]: 133%

SMILES: Nc1ncnc2[nH]nc(Nc3ccc(F)cc3)c12
- residual activity [1]: 98%
- residual activity [2]: 90%
- residual activity [7]: 100%
- residual activity [3]: 93%
- residual activity [18]: 108%
- residual activity [8]: 96%
- residual activity [9]: 100%
- residual activity [10]: 92%
- residual activity [11]: 78%
- residual activity [12]: 53%
- residual activity [16]: 37%
- residual activity [4]: 16%
- residual activity [19]: 56%
- residual activity [20]: 11%
- residual activity [5]: 127%
- residual activity [6]: 94%
- residual activity [13]: 98%

SMILES: NC(=O)c1ccc(-c2nc(-c3ccc4c(c3)OCCO4)c(-c3ccccn3)[nH]2)cc1
- residual activity [7]: 117%
- residual activity [3]: 98%
- residual activity [11]: 95%
- residual activity [12]: 82%
- residual activity [16]: 68%
- residual activity [4]: 66%
- residual activity [6]: 137%

SMILES: O=S(=O)(c1cccc2cnccc12)N1CCCNCC1
- residual activity [7]: 136%
- residual activity [11]: 60%
- residual activity [12]: 8%

SMILES: N#C/C(=C1/Nc2ccccc2S1)c1ccnc(NCCc2cccnc2)n1
- residual activity [1]: 1%
- residual activity [2]: -1%
- residual activity [7]: 8%
- residual activity [3]: 1%
- residual activity [9]: 47%
- residual activity [10]: 6%
- residual activity [14]: 88%
- residual activity [15]: 21%
- residual activity [11]: 36%
- residual activity [12]: -2%
- residual activity [16]: 60%
- residual activity [4]: 26%
- residual activity [19]: 88%
- residual activity [20]: 68%
- residual activity [5]: 143%
- residual activity [6]: 72%

SMILES: CCOC(=O)c1c(C)[nH]c(/C=C2\C(=O)Nc3ccccc32)c1C
- residual activity [2]: 129%
- residual activity [7]: 99%
- residual activity [3]: 80%
- residual activity [16]: 77%
- residual activity [4]: 74%
- residual activity [19]: 93%
- residual activity [20]: 97%
- residual activity [5]: 119%

SMILES: O=S(=O)(NCCNC/C=C/c1ccc(Br)cc1)c1cccc2cnccc12
- residual activity [17]: 58%
- residual activity [11]: 7%
- residual activity [12]: 0%
- residual activity [4]: 72%
- residual activity [13]: 78%

SMILES: O=C1Cc2c([nH]c3ccc([N+](=O)[O-])cc23)-c2ccccc2N1
- residual activity [1]: 1%
- residual activity [2]: 2%
- residual activity [7]: -1%
- residual activity [3]: 3%
- residual activity [18]: 109%
- residual activity [8]: 100%
- residual activity [16]: 41%
- residual activity [4]: 28%
- residual activity [19]: 81%
- residual activity [20]: 81%
- residual activity [6]: 123%

SMILES: CCOc1nc(NC(=O)Cc2cc(OC)ccc2OC)cc(N)c1C#N
- residual activity [16]: 78%
- residual activity [4]: 71%
- residual activity [6]: 130%

SMILES: CN([C@@H](Cc1ccc(OS(=O)(=O)c2cccc3cnccc23)cc1)C(=O)N1CCN(c2ccccc2)CC1)S(=O)(=O)c1cccc2cnccc12
- residual activity [17]: 85%
- residual activity [12]: 57%
- residual activity [16]: 86%
- residual activity [4]: 61%
- residual activity [6]: 182%

SMILES: O=C1NC(=O)C(c2cn(CCCO)c3ncccc23)=C1c1cnccn1
- residual activity [1]: 6%
- residual activity [2]: 3%
- residual activity [7]: 34%
- residual activity [3]: 10%
- residual activity [18]: 93%
- residual activity [8]: 93%
- residual activity [9]: 56%
- residual activity [10]: 52%
- residual activity [11]: 69%
- residual activity [12]: 55%
- residual activity [16]: 66%
- residual activity [4]: 48%
- residual activity [19]: 95%
- residual activity [20]: 96%
- residual activity [5]: 138%
- residual activity [6]: 124%

SMILES: COc1cc2nccc(Oc3ccc(NC(=O)Nc4cc(C)on4)c(Cl)c3)c2cc1OC
- residual activity [1]: 107%
- residual activity [2]: 123%
- residual activity [18]: 96%
- residual activity [8]: 106%
- residual activity [16]: 7%
- residual activity [4]: 2%
- residual activity [19]: 5%
- residual activity [20]: 6%
- residual activity [5]: 135%

SMILES: CC(C)(C)c1nc2c3ccc(F)cc3c3c(=O)[nH]ccc3c2[nH]1
- residual activity [8]: 98%
- residual activity [9]: 65%
- residual activity [10]: 21%
- residual activity [14]: 79%
- residual activity [15]: 45%
- residual activity [11]: 74%
- residual activity [12]: 34%
- residual activity [16]: 49%
- residual activity [4]: 31%
- residual activity [19]: 68%
- residual activity [20]: 60%
- residual activity [5]: 119%

SMILES: Nc1nccc(-c2c(-c3ccc(F)cc3)ncn2C2CCNCC2)n1
- residual activity [3]: 64%
- residual activity [8]: 82%
- residual activity [10]: 62%
- residual activity [11]: 54%
- residual activity [12]: 36%
- residual activity [4]: 53%
- residual activity [20]: 43%
- residual activity [6]: 120%
